From PubChem BioAssay (NCI) come the findings set out here.

This is part of a sample that, as a whole, favours compounds with a hit. Of some 83,000 tested, about 20% had one in any assay.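 In brief: 96-well plates, 48 h treatment, single concentration, percent growth endpoint.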 Unmarked numbers belong to inactive results. The source made the active and inactive calls. How the source made its calls: active means growth percent below 10; inactive means the rest.

Among the test systems are T-47D breast; BT-549 breast; MDA-MB-435 melanoma; SW-620 colon; MCF7 breast; HCT-116 colon; HCC-2998 colon; KM12 colon.
Experiment in all cases: NCI-60 one-dose screen, 48 h (100 = growth as untreated, 0 = no growth, -100 = all killed)
Holding throughout (details): 10 µM unless noted

Regarding `CCOC(=O)NNc1nncc2ccccc12`, the growth in the assay on T-47D breast is 94.8%; with BT-549 breast, 113%; in the assay on MDA-MB-435 melanoma, 100%; in the assay on SW-620 colon, 104%; with MCF7 breast, 105%; in the assay on HCT-116 colon, 106%. The results for the growth with HCC-2998 colon and in the assay with KM12 colon were 103% and 101%, respectively.

For `CCCCNC(=O)Oc1ccc(/C(=C(/CC)Cc2ccccc2)c2ccc(OCCCN(C)C)cc2)cc1`, the growth in the assay on T-47D breast is 60.7%; in the assay on BT-549 breast, 95.4%; with MDA-MB-435 melanoma it was 83.3%; with SW-620 colon it was 77.3%; with MCF7 breast, 27.9%; with HCT-116 colon, 67.9%. Also, the growth is 88.3% in the assay on HCC-2998 colon and 78.3% in the assay with KM12 colon.

Take `Nc1nccc2c1ccn2-c1cccc(NC(=O)c2ccc(N3CCOCC3)c(C(F)(F)F)c2)c1`: the growth was 45.7% in the assay with T-47D breast; -5.74% (active) with BT-549 breast; 2.02% (active) with MDA-MB-435 melanoma; 25.5% in the assay on SW-620 colon; 16% in the assay with MCF7 breast; 7.23% (active) with HCT-116 colon. The growth in the assay on HCC-2998 colon is 23.9%; in the assay with KM12 colon it was -14.5% (active).

In the case of `O=C(Nc1ccc(-n2ccc3c(NC(=O)c4ccccc4)nccc32)cc1)Nc1cccc(C(F)(F)F)c1`, the growth in the assay with T-47D breast is 57.6%; in the assay on BT-549 breast it was 74%; with MDA-MB-435 melanoma, 61.4%; in the assay on SW-620 colon it was 63.4%; with MCF7 breast, 47.7%; with HCT-116 colon it was 4.34% (active). For the same compound, the growth is 67.8% in the assay with HCC-2998 colon and 11.2% in the assay on KM12 colon.

Regarding `O=C(Nc1cccc(-n2ccc3c(NC(=O)c4ccccc4)ncnc32)c1)Nc1ccc(Cl)c(C(F)(F)F)c1`, the growth in the assay on T-47D breast was 21.6%; with BT-549 breast, 45.9%; in the assay on MDA-MB-435 melanoma it was -7.53% (active); in the assay on SW-620 colon it was 41.3%; in the assay with MCF7 breast, 20%; in the assay with HCT-116 colon it was 17%. Moreover, the growth in the assay on HCC-2998 colon was 40.8%; in the assay on KM12 colon, 12.5%.

`COc1cc2ncn3c(=O)c4c5c(sc4nc3c2cc1OC)CCCCC5`: the growth was 84.7% in the assay with T-47D breast; 105% with BT-549 breast; 109% in the assay with MDA-MB-435 melanoma; 101% in the assay with SW-620 colon; 86.8% in the assay with MCF7 breast; 97.4% in the assay on HCT-116 colon. Also, the growth with HCC-2998 colon was 106%; in the assay with KM12 colon, 99.2%.

For `COc1ccc2c(c1)OC(N)=C(C#N)C2c1ccc(F)c(F)c1` (stereo not drawn), the growth in the assay with T-47D breast is 46.8%; in the assay with BT-549 breast, 48.3%; in the assay on MDA-MB-435 melanoma it was -18.6% (active); in the assay with SW-620 colon, 21.3%; in the assay with MCF7 breast, 18.8%; in the assay with HCT-116 colon it was 24.2%. Moreover, the growth is 49.7% in the assay with HCC-2998 colon and 28.6% in the assay on KM12 colon.

As for `CCOC(=O)C1=C(N)Oc2cc(OC)ccc2C1c1ccc(F)c(F)c1` (stereo not drawn), the growth in the assay with T-47D breast was 36.4%; in the assay with BT-549 breast it was 50.2%; in the assay on MDA-MB-435 melanoma, -15.8% (active); in the assay with SW-620 colon, 21.1%; in the assay with MCF7 breast it was 16.6%; with HCT-116 colon, 31.8%. The figures for the growth in the assay with HCC-2998 colon and in the assay with KM12 colon were 54.5% and 27%, respectively.

Turning to `O=C(COc1ccc(Cl)cc1Cl)N1N=C(c2ccc(Cl)cc2Cl)CC1(O)c1cc(F)c(Cl)cc1Cl` (stereo not drawn), the growth in the assay with T-47D breast was 98.8%; in the assay on BT-549 breast, 111%; in the assay with MDA-MB-435 melanoma it was 107%; in the assay on SW-620 colon, 116%; in the assay with MCF7 breast, 95.6%; with HCT-116 colon it was 95%. For the same compound, the growth is 124% in the assay on HCC-2998 colon and 117% with KM12 colon.

On to `CCCCC(=O)Nc1nc2ccc(SCCC)cc2s1`, for which the growth was 48% in the assay on T-47D breast; 40.6% with BT-549 breast; 4.42% (active) with MDA-MB-435 melanoma; 34.6% in the assay with SW-620 colon; 35% with MCF7 breast; 31.1% in the assay on HCT-116 colon. The growth with HCC-2998 colon is 77.1%; in the assay on KM12 colon, 34.1%.

Consider `O=C(Cn1c2ccccc2c2ccncc21)N/N=C\c1ccc2ccccc2c1`, for which the growth is 35% with T-47D breast; 52.5% in the assay with BT-549 breast; 24.5% in the assay with MDA-MB-435 melanoma; 26.4% in the assay on SW-620 colon; 11.7% with MCF7 breast; -41.7% (active) in the assay on HCT-116 colon. Also, the growth was 74.5% in the assay with HCC-2998 colon and 36% in the assay on KM12 colon.

In the case of `CCOC(=O)c1noc2c1CCc1c-2cn(Cc2ccc(OC)cc2)c1-c1cc(OC)c(OC)c(OC)c1`, the growth was 40.9% in the assay on T-47D breast; 19.6% in the assay with BT-549 breast; -28.1% (active) in the assay with MDA-MB-435 melanoma; 22.9% in the assay with SW-620 colon; 18% with MCF7 breast; 8.2% (active) with HCT-116 colon. The growth in the assay on HCC-2998 colon is 39.6%; with KM12 colon it was 21.3%.

On to `CC(=O)c1cc2c(N)c(C(=O)Nc3cccc(Cl)c3)sc2nc1C`, for which the growth was 83.6% in the assay with T-47D breast; 75.5% in the assay with BT-549 breast; 2.38% (active) in the assay with MDA-MB-435 melanoma; 98.2% in the assay on SW-620 colon; 74% with MCF7 breast; 102% in the assay with HCT-116 colon. Moreover, the growth is 85.3% with HCC-2998 colon and 84.1% in the assay on KM12 colon.

With `CC(NCCC(c1ccccc1)c1ccccc1)c1ccccc1` (stereo not drawn), the growth in the assay with T-47D breast is 109%; in the assay with BT-549 breast, 83.1%; in the assay with MDA-MB-435 melanoma, 27%; in the assay on SW-620 colon, 36.7%; in the assay on MCF7 breast, 74.8%; in the assay with HCT-116 colon, 42.8%. For the same compound, the growth in the assay on HCC-2998 colon was -31.1% (active); in the assay with KM12 colon, 41.5%.

Consider `COc1cc(/C=C/C(=O)c2ccc(Oc3ncnc4ccccc34)cc2)cc(OC)c1OC`, for which the growth in the assay on T-47D breast is 35.9%; with BT-549 breast, 58%; in the assay with MDA-MB-435 melanoma it was 50.6%; in the assay with SW-620 colon, 53.2%; in the assay on MCF7 breast it was 27%; in the assay with HCT-116 colon, 52.8%. For the same compound, the growth in the assay on HCC-2998 colon was 108%; in the assay on KM12 colon, 19.4%.

Turning to `CC(C)NCC(O)COc1ccc(CC(N)=O)cc1` (stereo not drawn), the growth with T-47D breast was 98.9%; in the assay on BT-549 breast, 96.7%; with MDA-MB-435 melanoma it was 107%; in the assay with SW-620 colon, 100%; in the assay on MCF7 breast, 98.1%; in the assay on HCT-116 colon it was 99.2%. For the same compound, the growth with HCC-2998 colon and in the assay with KM12 colon was 106% in each case.
